In PMC7862700, “An all-to-all approach to the identification of sequence-specific readers for epigenetic DNA modifications on cytosine”:

What was measured:
Experiment in all cases: DAPPL (digital affinity profiling via proximity ligation, sequencing); 10 mM Tris-HCl pH 7.5, 50 mM NaCl, 1 mM DTT, 4% glycerol, room temperature, 30 min; GST-TFs on glutathione beads, 16-mer random dsDNA library, 0.1% formaldehyde crosslink after washing; high values mean tight binding
[1] = target: T1, FLI1 (Homo sapiens, UniProt Q01543 1-452); conditions: protein: recombinant; tags: N-terminal GST; dsDNA, one strand shown
T1 sequence: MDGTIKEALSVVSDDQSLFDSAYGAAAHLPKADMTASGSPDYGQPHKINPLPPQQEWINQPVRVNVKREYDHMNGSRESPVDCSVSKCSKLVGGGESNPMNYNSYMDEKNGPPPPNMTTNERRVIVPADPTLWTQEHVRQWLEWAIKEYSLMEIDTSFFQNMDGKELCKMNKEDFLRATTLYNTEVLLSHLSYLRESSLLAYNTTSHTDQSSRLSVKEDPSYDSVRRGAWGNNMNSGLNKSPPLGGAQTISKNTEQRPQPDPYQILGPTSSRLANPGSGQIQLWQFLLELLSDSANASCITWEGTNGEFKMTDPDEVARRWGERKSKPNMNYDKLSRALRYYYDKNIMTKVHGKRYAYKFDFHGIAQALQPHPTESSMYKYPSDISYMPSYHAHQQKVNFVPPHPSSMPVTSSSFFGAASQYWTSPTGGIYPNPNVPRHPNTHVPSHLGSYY
In short: (§1)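 Pools were built from human transcription factors expressed in yeast as GST fusions, captured on glutathione beads and DNA-barcoded, along with a tag-only sample. Incubation with 200 nmole of a 16-mer random double-stranded DNA library lasted 30 min at room temperature in Tris/NaCl/DTT/glycerol buffer, and was followed by washing, 0.1% formaldehyde crosslinking, proximity ligation, PCR amplification and Illumina NextSeq500 sequencing. Binding signal is the quotient of each hexamer's read frequency for a factor and its frequency for the tag-only sample.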

[2] = target: T2, ELK1 (Homo sapiens, UniProt P19419 1-428); conditions: protein: recombinant; tags: N-terminal GST; dsDNA, one strand shown
T2 sequence: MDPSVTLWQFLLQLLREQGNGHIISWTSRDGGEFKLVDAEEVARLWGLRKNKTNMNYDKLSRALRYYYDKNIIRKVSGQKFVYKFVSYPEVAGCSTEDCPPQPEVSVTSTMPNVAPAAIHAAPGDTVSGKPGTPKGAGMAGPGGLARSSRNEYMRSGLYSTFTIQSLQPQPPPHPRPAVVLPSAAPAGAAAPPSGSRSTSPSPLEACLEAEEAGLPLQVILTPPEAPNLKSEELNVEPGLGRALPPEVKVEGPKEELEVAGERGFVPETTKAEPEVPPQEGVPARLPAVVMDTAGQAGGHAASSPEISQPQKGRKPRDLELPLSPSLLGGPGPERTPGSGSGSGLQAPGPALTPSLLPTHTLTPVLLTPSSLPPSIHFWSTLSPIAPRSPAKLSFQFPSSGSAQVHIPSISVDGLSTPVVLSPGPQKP
In short: as §1

[3] = target: T3, GABPA (Homo sapiens, UniProt Q06546 1-454); conditions: protein: recombinant; tags: N-terminal GST; dsDNA, one strand shown
T3 sequence: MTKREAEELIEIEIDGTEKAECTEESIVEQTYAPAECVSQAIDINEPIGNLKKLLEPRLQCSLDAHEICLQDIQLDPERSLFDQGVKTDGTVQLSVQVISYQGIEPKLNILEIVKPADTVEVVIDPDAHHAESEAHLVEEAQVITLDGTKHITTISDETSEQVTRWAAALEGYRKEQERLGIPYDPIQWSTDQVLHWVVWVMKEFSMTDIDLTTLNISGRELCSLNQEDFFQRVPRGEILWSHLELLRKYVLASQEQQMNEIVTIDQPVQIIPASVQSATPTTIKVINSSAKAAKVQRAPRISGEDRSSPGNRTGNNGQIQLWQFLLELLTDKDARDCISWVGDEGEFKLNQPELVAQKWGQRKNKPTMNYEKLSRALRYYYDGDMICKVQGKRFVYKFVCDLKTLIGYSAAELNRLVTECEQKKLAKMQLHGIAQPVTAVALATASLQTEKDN
In short: as §1

[4] = target: T4, ERG (Homo sapiens, UniProt P11308 1-479); conditions: protein: recombinant; tags: N-terminal GST; dsDNA, one strand shown
T4 sequence: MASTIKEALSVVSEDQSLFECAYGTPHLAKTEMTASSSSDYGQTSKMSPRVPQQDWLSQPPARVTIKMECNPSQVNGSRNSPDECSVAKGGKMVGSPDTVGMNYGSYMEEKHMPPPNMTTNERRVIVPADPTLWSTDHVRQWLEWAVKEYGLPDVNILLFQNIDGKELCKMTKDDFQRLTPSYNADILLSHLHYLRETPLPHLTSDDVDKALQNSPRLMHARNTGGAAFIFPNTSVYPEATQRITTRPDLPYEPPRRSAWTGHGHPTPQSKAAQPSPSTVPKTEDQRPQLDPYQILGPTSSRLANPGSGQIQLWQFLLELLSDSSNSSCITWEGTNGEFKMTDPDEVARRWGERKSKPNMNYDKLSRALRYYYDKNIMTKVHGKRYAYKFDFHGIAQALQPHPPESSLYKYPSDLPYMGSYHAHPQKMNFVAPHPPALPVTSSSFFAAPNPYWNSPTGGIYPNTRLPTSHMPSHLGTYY
In short: as §1

[5] = target: ELF1 (Homo sapiens, UniProt P32519 1-619); conditions: protein: recombinant; tags: N-terminal GST; dsDNA, one strand shown
In short: as §1

[6] = target: T5, EHF (Homo sapiens, UniProt Q9NZC4 1-300); conditions: protein: recombinant; tags: N-terminal GST; dsDNA, one strand shown
T5 sequence: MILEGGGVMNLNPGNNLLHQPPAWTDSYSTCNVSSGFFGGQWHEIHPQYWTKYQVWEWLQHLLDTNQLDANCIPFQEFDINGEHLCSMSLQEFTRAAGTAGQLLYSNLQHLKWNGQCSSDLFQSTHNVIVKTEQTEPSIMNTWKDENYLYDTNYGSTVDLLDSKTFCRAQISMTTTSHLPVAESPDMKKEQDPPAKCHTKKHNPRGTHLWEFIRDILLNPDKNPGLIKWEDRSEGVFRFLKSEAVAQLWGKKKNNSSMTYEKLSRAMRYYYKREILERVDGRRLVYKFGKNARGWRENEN
In short: as §1

[7] = target: SPI1 (Homo sapiens, UniProt P17947 1-270); conditions: protein: recombinant; tags: N-terminal GST; dsDNA, one strand shown
In short: as §1

[8] = target: SPIB (Homo sapiens, UniProt Q01892 1-262); conditions: protein: recombinant; tags: N-terminal GST; dsDNA, one strand shown
In short: as §1

[9] = target: T6, ELK3 (Homo sapiens, UniProt P41970 1-407); conditions: protein: recombinant; tags: N-terminal GST; dsDNA, one strand shown
T6 sequence: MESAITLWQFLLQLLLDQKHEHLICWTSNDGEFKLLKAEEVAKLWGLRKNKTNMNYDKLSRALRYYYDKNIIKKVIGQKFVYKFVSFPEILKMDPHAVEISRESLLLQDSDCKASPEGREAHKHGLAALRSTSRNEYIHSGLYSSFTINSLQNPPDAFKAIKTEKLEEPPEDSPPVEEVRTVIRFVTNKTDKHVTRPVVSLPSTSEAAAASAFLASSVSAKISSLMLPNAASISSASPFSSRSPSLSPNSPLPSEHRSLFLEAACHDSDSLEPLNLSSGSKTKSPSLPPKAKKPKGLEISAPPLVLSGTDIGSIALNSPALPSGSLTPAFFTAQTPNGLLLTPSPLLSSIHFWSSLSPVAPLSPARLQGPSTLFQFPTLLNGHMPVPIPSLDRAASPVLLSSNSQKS
In short: as §1

[10] = target: T7, FEV (Homo sapiens, UniProt Q99581 1-238); conditions: protein: recombinant; tags: N-terminal GST; dsDNA, one strand shown
T7 sequence: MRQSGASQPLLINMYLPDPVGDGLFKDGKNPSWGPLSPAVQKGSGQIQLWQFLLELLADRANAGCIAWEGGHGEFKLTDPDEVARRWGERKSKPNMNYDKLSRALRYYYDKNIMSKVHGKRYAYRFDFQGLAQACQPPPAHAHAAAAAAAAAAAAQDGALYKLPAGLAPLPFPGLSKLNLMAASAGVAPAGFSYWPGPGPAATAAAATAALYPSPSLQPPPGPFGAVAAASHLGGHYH
In short: as §1

[11] = target: ETV5 (Homo sapiens, UniProt P41161 1-510); conditions: protein: recombinant; tags: N-terminal GST; dsDNA, one strand shown
In short: as §1

[12] = target: HSF1 (Homo sapiens, UniProt Q00613 1-529); conditions: protein: recombinant; tags: N-terminal GST; chain copies: 3; dsDNA, one strand shown
In short: as §1

[13] = target: T8, SPIC (Homo sapiens, UniProt Q8N5J4 1-248); conditions: protein: recombinant; tags: N-terminal GST; dsDNA, one strand shown
T8 sequence: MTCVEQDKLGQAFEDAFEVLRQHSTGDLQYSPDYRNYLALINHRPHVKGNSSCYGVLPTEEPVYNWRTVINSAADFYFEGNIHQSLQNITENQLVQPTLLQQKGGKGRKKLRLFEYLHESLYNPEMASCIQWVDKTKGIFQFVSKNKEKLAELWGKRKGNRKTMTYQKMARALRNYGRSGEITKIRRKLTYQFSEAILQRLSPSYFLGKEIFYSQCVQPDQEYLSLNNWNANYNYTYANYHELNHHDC
In short: as §1

[14] = target: ELF4 (Homo sapiens, UniProt Q99607 1-663); conditions: protein: recombinant; tags: N-terminal GST; dsDNA, one strand shown
In short: as §1

[15] = target: T9, ELK4 (Homo sapiens, UniProt P28324-2 1-405); conditions: protein: recombinant; tags: N-terminal GST; dsDNA, one strand shown
T9 sequence: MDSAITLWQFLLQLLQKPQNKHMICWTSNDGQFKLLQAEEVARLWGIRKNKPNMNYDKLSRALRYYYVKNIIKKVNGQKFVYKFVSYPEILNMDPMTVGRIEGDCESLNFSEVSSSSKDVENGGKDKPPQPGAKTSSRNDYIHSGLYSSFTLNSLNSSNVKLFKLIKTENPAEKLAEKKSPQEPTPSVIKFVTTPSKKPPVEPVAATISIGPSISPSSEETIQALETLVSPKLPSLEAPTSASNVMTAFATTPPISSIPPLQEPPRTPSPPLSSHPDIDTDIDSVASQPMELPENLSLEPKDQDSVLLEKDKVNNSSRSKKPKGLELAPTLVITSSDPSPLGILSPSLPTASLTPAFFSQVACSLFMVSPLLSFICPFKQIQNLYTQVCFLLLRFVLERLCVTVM
In short: as §1

[16] = target: T10, ETV2 (Homo sapiens, UniProt O00321 1-342); conditions: protein: recombinant; tags: N-terminal GST; dsDNA, one strand shown
T10 sequence: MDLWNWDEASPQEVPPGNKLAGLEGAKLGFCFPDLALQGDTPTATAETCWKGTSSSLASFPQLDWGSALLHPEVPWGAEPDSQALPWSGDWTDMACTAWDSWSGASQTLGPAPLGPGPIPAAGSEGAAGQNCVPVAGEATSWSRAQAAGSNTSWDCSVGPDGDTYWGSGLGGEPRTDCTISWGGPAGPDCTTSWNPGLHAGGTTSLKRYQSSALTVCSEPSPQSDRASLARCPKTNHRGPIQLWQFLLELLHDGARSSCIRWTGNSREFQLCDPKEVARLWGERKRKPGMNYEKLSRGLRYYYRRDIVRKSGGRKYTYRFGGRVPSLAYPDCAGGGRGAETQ
In short: as §1

[17] = target: T11, ELF3 (Homo sapiens, UniProt P78545 1-371); conditions: protein: recombinant; tags: N-terminal GST; dsDNA, one strand shown
T11 sequence: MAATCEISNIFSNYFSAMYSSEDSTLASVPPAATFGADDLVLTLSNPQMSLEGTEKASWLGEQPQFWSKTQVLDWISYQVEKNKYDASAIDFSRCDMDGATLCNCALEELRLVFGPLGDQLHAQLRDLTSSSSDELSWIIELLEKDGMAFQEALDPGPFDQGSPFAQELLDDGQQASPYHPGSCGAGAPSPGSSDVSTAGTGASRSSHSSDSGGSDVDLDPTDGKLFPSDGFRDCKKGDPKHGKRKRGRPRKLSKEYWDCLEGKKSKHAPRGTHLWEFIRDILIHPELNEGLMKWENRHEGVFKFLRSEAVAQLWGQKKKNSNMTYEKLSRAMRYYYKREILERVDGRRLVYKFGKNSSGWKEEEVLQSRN
In short: as §1

[18] = target: CRX (Homo sapiens, UniProt O43186 1-299); conditions: protein: recombinant; tags: N-terminal GST; dsDNA, one strand shown
In short: as §1

[19] = target: ETV1 (Homo sapiens, UniProt P50549 1-477); conditions: protein: recombinant; tags: N-terminal GST; dsDNA, one strand shown
In short: as §1

Sequence of SPIB (Q01892 whole entry): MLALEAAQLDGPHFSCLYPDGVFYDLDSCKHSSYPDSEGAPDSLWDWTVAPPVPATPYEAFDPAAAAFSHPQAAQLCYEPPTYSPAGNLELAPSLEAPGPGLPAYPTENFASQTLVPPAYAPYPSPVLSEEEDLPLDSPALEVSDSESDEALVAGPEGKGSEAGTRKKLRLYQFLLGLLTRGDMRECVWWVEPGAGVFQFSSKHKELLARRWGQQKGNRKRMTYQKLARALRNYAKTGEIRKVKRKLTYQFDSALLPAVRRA
Sequence of ETV1 (P50549 whole entry): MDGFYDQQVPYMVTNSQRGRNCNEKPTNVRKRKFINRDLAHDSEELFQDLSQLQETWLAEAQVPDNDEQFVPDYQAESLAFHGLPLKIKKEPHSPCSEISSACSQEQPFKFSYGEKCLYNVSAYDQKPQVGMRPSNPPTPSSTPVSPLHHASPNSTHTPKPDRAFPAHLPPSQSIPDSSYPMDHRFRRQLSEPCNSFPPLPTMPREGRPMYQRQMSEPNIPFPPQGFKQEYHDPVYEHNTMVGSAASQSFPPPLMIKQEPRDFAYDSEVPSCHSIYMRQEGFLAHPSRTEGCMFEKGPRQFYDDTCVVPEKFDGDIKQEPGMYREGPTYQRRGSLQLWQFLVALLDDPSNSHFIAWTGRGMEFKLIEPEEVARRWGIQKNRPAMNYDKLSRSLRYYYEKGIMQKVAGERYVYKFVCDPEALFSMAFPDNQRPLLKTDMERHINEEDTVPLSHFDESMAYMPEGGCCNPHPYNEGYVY
Sequence of ETV5 (P41161 whole entry): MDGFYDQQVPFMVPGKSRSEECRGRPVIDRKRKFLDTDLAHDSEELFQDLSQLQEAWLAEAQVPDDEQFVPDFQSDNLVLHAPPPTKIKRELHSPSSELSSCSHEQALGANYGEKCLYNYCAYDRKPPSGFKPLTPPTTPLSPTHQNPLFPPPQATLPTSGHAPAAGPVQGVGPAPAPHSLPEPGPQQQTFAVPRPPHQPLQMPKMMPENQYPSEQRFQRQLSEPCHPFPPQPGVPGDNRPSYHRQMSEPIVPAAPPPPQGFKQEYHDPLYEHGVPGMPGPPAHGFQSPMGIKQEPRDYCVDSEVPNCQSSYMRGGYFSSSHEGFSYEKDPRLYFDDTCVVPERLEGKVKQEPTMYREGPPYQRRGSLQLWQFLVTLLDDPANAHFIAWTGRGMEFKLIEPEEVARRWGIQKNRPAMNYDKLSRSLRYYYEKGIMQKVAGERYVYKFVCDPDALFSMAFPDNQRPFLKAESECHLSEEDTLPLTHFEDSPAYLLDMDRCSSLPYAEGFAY
Sequence of ELF1 (P32519 whole entry): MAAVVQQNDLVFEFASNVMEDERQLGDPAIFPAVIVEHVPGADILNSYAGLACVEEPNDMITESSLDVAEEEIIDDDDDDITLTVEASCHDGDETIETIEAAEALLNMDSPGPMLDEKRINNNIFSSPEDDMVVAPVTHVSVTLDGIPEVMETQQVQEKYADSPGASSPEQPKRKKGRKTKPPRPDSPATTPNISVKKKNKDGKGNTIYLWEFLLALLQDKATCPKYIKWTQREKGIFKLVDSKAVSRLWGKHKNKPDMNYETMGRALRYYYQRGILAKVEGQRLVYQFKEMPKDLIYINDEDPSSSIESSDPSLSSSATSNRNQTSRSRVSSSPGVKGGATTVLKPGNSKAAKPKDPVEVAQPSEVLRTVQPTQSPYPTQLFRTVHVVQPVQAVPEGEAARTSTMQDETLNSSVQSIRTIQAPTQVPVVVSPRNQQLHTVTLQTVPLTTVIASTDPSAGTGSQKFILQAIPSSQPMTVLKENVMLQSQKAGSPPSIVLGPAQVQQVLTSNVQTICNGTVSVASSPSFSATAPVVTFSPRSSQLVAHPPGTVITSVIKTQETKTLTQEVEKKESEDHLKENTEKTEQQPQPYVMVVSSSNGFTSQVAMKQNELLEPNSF
Sequence of CRX (O43186 whole entry): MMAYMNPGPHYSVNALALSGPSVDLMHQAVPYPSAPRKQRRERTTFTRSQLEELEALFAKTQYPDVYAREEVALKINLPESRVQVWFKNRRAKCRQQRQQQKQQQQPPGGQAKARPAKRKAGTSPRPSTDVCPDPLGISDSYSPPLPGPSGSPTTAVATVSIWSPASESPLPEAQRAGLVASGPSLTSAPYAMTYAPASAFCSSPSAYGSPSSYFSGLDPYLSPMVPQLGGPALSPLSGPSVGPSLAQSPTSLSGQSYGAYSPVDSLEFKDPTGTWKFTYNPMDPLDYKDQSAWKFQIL
Sequence of HSF1 (Q00613 whole entry): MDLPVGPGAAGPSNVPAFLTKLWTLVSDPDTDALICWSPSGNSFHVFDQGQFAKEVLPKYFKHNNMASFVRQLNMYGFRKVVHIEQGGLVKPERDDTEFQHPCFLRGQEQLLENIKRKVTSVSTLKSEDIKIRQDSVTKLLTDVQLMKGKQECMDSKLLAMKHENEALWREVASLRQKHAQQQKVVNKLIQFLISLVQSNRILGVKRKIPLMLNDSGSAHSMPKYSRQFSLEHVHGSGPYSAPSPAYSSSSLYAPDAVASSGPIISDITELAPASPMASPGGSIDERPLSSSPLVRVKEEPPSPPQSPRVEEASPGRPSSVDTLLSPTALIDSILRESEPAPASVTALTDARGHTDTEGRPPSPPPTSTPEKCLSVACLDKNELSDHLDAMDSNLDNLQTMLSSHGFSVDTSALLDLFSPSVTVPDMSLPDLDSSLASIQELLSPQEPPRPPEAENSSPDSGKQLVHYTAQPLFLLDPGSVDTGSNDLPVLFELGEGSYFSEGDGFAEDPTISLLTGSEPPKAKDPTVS
Sequence of ELF4 (Q99607 whole entry): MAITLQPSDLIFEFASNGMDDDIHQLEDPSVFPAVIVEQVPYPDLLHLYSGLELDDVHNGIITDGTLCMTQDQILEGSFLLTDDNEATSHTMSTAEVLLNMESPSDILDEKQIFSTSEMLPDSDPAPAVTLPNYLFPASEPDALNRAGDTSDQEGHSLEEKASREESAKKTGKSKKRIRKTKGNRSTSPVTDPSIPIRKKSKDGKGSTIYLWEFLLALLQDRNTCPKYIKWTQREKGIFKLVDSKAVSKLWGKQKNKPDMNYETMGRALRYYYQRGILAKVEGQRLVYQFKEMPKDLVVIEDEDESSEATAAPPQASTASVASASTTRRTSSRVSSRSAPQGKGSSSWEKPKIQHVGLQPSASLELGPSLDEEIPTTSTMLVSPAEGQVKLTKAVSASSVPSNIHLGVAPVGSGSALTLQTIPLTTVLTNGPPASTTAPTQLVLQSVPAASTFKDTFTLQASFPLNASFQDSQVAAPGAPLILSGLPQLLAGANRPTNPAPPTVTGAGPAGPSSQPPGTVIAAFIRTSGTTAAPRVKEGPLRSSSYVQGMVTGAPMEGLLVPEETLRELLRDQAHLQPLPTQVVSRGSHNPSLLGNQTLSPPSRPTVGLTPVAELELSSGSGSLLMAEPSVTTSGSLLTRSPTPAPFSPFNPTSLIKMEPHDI

## TTCTAG
[1]
  binding signal: 1.27 fold enrichment (6-mer frequency, TF over GST control)
[2]
  binding signal: 1.26 fold enrichment (6-mer frequency, TF over GST control)
[3]
  binding signal: 1.38 fold enrichment (6-mer frequency, TF over GST control)
[4]
  binding signal: 1.33 fold enrichment (6-mer frequency, TF over GST control)
[5]
  binding signal: 1.25 fold enrichment (6-mer frequency, TF over GST control)
[6]
  binding signal: 1.2 fold enrichment (6-mer frequency, TF over GST control)
[7]
  binding signal: 1.2 fold enrichment (6-mer frequency, TF over GST control)
[8]
  binding signal: 1.14 fold enrichment (6-mer frequency, TF over GST control)
[9]
  binding signal: 1.3 fold enrichment (6-mer frequency, TF over GST control)
[10]
  binding signal: 1.15 fold enrichment (6-mer frequency, TF over GST control)
[11]
  binding signal: 1.11 fold enrichment (6-mer frequency, TF over GST control)
[12]
  binding signal: 7.56 fold enrichment (6-mer frequency, TF over GST control)
[13]
  binding signal: 1.29 fold enrichment (6-mer frequency, TF over GST control)
[14]
  binding signal: 1.22 fold enrichment (6-mer frequency, TF over GST control)
[15]
  binding signal: 1.22 fold enrichment (6-mer frequency, TF over GST control)
[16]
  binding signal: 1.18 fold enrichment (6-mer frequency, TF over GST control)
[17]
  binding signal: 1.42 fold enrichment (6-mer frequency, TF over GST control)
[18]
  binding signal: 2.67 fold enrichment (6-mer frequency, TF over GST control)
[19]
  binding signal: 1.2 fold enrichment (6-mer frequency, TF over GST control)
